# Rows were chosen to be rich in hits. Some 1.2% of all compounds tested hit in one or more screens of this group.
# Platelet DG rel: inhibitors of platelet dense granule secretion, primary screen, cell-based, MLPCN, human platelets; human platelet-rich plasma, SFLLRN dense granule ATP release, luminescence; inhibition, %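 (compounds screened at 7.5 µM in platelet-rich plasma)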; 300,000 compounds, 0.22% hits; AID 1663, 2009;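 active = mean replicate score, as percent of positive control, at or above 50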
# ABCB6 inh 2: ABCB6 transporter inhibitors, primary screen, K562-ABCB6 cells, flow cytometry, MLPCN library | ATP-binding cassette sub-family B member 6 (Homo sapiens), Q9NP58 | K562-ABCB6 porphyrin accumulation, 1 h; hits give low values | fluorescence ratio to DMSO, % at 10 µM | 360,000 compounds, 0.19% hits;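 active = fluorescence ratio to DMSO below 75%, the collection mean minus 3 SD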;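 note: signal is porphyrin accumulated inside mitochondria; 100% equals median channel fluorescence of DMSO control wells; lower ratio means ABCB6 inhibition with less porphyrin fluorescence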
# CR mimetic SO: reduction of superoxide in aged yeast, primary screen, HTS | superoxide response (% of plate mean), % at 10 µM | 330,000 compounds, 0.18% hits | AID 2690, 2010 | S. cerevisiae aged cells, superoxide DHE fluorescence; hits give low values;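 active = superoxide response under a set limit, about three screen SD below normal, cut at about 65% in these data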;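 note: yeast aged for seven days with compound at 30 °C before DHE staining; 100% = average MFI of all compound-treated wells on the plate with controls excluded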
# VLA-4 inh: inhibition in human VLA-4 binding assay, primary screen, VLA-4 allosteric modulator project, MLPCN library, flow cytometry, VLA-4 expressing cells | AID 2557, 2010 | ligand binding flow cytometry | Integrin alpha-4 (Homo sapiens), P13612 | 330,000 compounds, 0.2% hits | inhibition, % (about 7 µM as worked out from the volumes in the protocol); in the data active = inhibition above about 50%
# Target sequence (P13612 whole entry, looked up): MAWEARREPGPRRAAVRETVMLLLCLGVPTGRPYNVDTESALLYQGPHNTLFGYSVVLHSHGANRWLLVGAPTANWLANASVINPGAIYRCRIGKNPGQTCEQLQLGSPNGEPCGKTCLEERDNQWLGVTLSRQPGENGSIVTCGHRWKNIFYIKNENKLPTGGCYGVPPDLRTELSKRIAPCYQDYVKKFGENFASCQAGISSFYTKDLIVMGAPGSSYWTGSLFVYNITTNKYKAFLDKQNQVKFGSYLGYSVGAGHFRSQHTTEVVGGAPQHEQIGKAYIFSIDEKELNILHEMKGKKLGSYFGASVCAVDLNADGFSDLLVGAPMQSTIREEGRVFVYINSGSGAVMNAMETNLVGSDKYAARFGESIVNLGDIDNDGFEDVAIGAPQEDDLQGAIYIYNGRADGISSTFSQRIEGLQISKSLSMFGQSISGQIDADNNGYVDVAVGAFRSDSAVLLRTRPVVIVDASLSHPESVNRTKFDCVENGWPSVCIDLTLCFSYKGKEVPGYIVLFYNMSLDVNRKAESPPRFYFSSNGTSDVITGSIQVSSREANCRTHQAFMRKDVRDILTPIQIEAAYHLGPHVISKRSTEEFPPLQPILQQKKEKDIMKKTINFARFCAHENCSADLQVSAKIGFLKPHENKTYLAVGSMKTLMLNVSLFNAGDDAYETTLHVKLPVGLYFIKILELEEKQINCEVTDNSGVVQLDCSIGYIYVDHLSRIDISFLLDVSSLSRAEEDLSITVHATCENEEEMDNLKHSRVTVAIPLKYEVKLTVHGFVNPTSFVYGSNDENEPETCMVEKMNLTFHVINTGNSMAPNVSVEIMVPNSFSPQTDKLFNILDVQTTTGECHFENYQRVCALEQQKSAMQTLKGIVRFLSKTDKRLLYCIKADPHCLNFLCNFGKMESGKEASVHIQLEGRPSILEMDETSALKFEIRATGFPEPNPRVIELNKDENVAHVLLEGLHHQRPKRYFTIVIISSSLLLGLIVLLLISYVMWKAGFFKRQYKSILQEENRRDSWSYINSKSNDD
# SKN-1 block: suppressors of acrylamide-induced Pgst-4::GFP reporter in worms, primary screen, SKN-1 inhibitor project, whole organism, uHTS, GFP/RFP fluorescence ratio, strain VP596; C. elegans VP596 Pgst-4::GFP/RFP ratio, 24 h; inhibition, % at 21.8 µM; 360,000 compounds, 0.49% hits;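 active = interference check ratio from 0.5 to 1.5 plus GFP to RFP signal ratio inhibition reaching or exceeding a fixed threshold, cut at about 30% in these data, passing the limit was not always enough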
# VLA-4 mod pick: retest of VLA-4 allosteric modulators, confirmation, cell-based, cherry-picked plates, U937, HUTS-21 LIBS antibody; 1,300 compounds, 2% hits; AID 2813, 2010; inhibition, % at 6.7 µM; shares compounds with VLA-4 inh; U937 cells, HUTS-21 LIBS mAb binding, flow cytometry; LDV ligand present at threefold Kd; in the data active = inhibition above about 40%;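 note: 0% = ligand without compound and 100% = no ligand background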
# Starred values were filed as active, the others as inactive; i = inactive; / = no result given; ! = a repeat was not active.
SMILES,Platelet DG rel,ABCB6 inh 2,CR mimetic SO,VLA-4 inh,SKN-1 block,VLA-4 mod pick
CC1CN(S(=O)(=O)c2ccc(CN3C(=O)c4cccnc4C3=O)cc2)c2ccccc2O1 (stereo unspecified),-3.2,97.0,105.8,-1.4,-6.7,/
CO/N=C/C(=N\Nc1ccc(OC)cc1)C(=O)c1ccc(OC)cc1,11.8,102.0,98.1,91.0*,8.7,-1.1
Cc1ccc2c(c1)c1c(n2CC(O)CNC2CCCCC2)CCCC1 (stereo unspecified),4.3,105.0,93.7,51.8*,1.6,17.9
CCOC(=O)[C@]12CCCC=C1N(Cc1ccc(Cl)cc1Cl)C(=O)[C@H](CC(=O)N1CCN(C(=O)c3ccco3)CC1)C2,/,97.0,/,/,17.3,/
COc1ccc(Cl)cc1-c1cc(C(=O)Nc2ccc(C(C)(C)C)cc2)[nH]n1,/,108.0,/,/,3.4,/
COc1ccc(S(=O)(=O)NCc2ccc(C(=O)NCCN(C)Cc3ccccc3)cc2)cc1,/,106.0,/,/,-12.2,/
CC(C)OC(=O)c1ccc2ccc(-c3ccccc3)nc2c1,/,97.0,/,/,48.7,/
CCCCC[C@@H]1C=C(C(=O)O)[C@H](c2ccc(CC)cc2)N1S(=O)(=O)c1ccc(C)cc1,/,101.0,99.9,35.1,-0.2,-0.8
CCn1cc(C(=O)OCc2cccc(Br)c2)c(=O)c2ccc(C)nc21,0.7,98.0,106.7,53.6*,18.5,0.0
O=S(=O)(Nc1ncccn1)c1ccc(Cl)cc1,9.2,101.0,102.0,7.9,-8.7,0.0
CCCc1ccc(OCc2ccc(C(=O)NCc3cccnc3)o2)c(OC)c1,-8.1,100.0,134.2,55.8*,-11.8,8.4
CC1(C)CC(=O)C(CSC(=O)c2ccccc2)C(=O)C1,/,100.0,/,/,-3.7,/
CCCCNC(=O)c1[nH]c(C2CCNCC2)nc1-c1cccc(C(F)(F)F)c1,/,/,/,/,-0.1,/
COc1cc(OC)cc(C2=Cc3ccccc3C(CC(=O)c3ccco3)N2c2ccc(-c3cncnc3)cc2)c1 (stereo unspecified),/,95.0,/,/,2.4,/
O=C(NCCCn1ccnc1)C(=O)NCC(c1cccnc1)N1CCN(c2ccccc2)CC1 (stereo unspecified),-5.6,100.0,131.3,57.2*,3.2,-6.8
CCOC(=O)C1=C[C@@H](C(C)(C)C)N(S(=O)(=O)c2ccccc2C)[C@H]1c1ccc(Cl)cc1,/,100.0,/,/,20.0,/
CCN(CC)c1ccc(/C=C(\C#N)C(N)=O)cc1,/,99.0,/,/,6.7,-1.6
NC(CCc1ccccc1)c1csc(NC(=O)NCC2CCCCC2)n1 (stereo unspecified),/,96.0,/,/,-3.5,/
CCN(CC)CCNC(=O)COc1ccc(OC)cc1,6.6,99.0,109.3,57.1*!,0.1,1.1
CCOc1cccc(-c2nc3cc(C)ccc3o2)c1,1.5,100.0,106.9,9.3,6.3,/
COc1ccc(OC)c(CN2C(=O)c3ccccc3C2c2nnnn2C(C)C)c1 (stereo unspecified),/,99.0,/,/,-7.5,/
COc1ccc(C(=O)Cn2c(C(C)=O)nc3ccccc32)cc1,/,94.0,/,/,4.6,/
CCSc1nnc2c(n1)OC1(CCCC1)Nc1ccccc1-2,-32.4,100.0,101.5,55.4*,-11.6,-0.1
Cn1c(/C(C#N)=C(\O)c2ccc(Cl)s2)nc2ccccc21,-3.0,99.0,108.0,3.4,6.2,/
Cn1cccc1/C=C1\SC(=S)N(NC(=O)c2ccc(F)cc2)C1=O,/,102.0,88.0,19.0,22.2,/
SMILES,Platelet DG rel,ABCB6 inh 2,CR mimetic SO,VLA-4 inh,SKN-1 block,VLA-4 mod pick
OC[C@H]1O[C@@H](n2cnc3c(Nc4ccccc4)ncnc32)[C@H](O)[C@@H]1O,21.2,95.0,93.7,3.4,2.9,1.8
O=C1CC(c2ccccc2)CC2=C1C1(CCCC1)N=C(Nc1nc3ccccc3o1)N2 (stereo unspecified),/,95.0,/,/,-1.9,/
CCCCC[C@@H]1C=C(C(=O)O)[C@H](c2ccc(OC)c(OC)c2)N1S(=O)(=O)c1ccc(C)cc1,/,99.0,113.5,26.8,-10.5,3.3
Cc1ccc(/C(O)=C2\C(=O)C(=O)N(C)C2c2ccc([N+](=O)[O-])cc2)cc1 (stereo unspecified),10.6,102.0,105.7,13.6,-1.4,/
Cn1cc(-c2coc3c(C(=O)NCc4cccc(Cl)c4)cccc23)cn1,/,96.0,/,/,4.4,/
CC(C)C(NS(=O)(=O)c1ccc2c(c1)oc(=O)n2C)C(=O)N1CCN(c2ccccc2F)CC1 (stereo unspecified),/,105.0,96.8,53.4*,-15.9,-13.5
COc1ccccc1-c1sc2ccccc2c1-c1ccc(OCCN2CCOCC2)cc1,/,107.0,94.8,/,4.1,0.0
COc1cc(NC(=O)c2cc(S(=O)(=O)N3CCCCC3)ccc2N2CCOCC2)cc(OC)c1,13.7,96.0,108.8,0.0,-10.8,2.6
OCC1OC(n2cnc3c(NCCc4ccccc4)ncnc32)C(O)C1O (stereo unspecified),70.0*,98.0,112.6,10.5,13.6,1.1
CCc1nc2c(OCC(=O)c3ccc(F)cc3)cccn2c1N(C)C(=O)c1cccs1,/,90.0,/,/,0.7,/
Nc1cc(-c2ccc(Br)cc2)nn1S(=O)(=O)c1cccc2nsnc12,5.2,100.0,94.7,49.9*,11.3,0.0
COCCCN(C(=O)CCOc1ccc(C)cc1)c1c(N)n(Cc2ccccc2)c(=O)[nH]c1=O,-4.6,90.0,106.3,49.8*,-6.8,4.0
CCOC(=O)C1CCCN(C(=O)c2cncc(Br)c2)CC1 (stereo unspecified),/,100.0,/,/,-2.4,/
CCN(C[C@H]1N[C@@](Cc2ccccc2)(C(=O)OC)[C@H]2C(=O)N(Cc3ccccc3)C(=O)[C@@H]12)C(=O)COC,/,103.0,78.4,-9.9,49.2,2.7
Cc1c(S(=O)(=O)N2CCC(C)CC2)c(=O)n(C)c(=O)n1C,-16.0,92.0,107.0,50.4*,-9.1,2.6
Cc1ccc(C)c(NC(=O)CCc2ccc(C)o2)c1,5.7,97.0,109.1,2.7,15.1,/
O=C(COC(=O)c1ccccc1C(=O)c1ccc(Cl)c([N+](=O)[O-])c1)NC1CCCCCC1,-9.1,84.0,96.2,62.0*,-11.7,32.3
O=C1O[C@@H](c2ccccc2)C[C@@H](O)C(=O)CCc2ccccc21,/,97.0,/,/,-3.7,/
CN(C)c1ccc(/C=C/c2ccc3ccccc3[n+]2C)cc1,9.0,494.0,97.0,i,87.6,/
Cc1csc(NC(=O)c2ccco2)n1,10.1,95.0,109.1,28.1,-26.8,/
CCc1ccc([C@H]2C(C(=O)O)=C[C@@H](CC)N2S(=O)(=O)c2ccc(C)cc2)cc1,/,99.0,100.4,23.5,63.3,-1.4
CCCCC[C@@H]1C=C(C(=O)O)[C@H](c2ccc3c(c2)OCO3)N1S(=O)(=O)c1ccc(C)cc1,/,97.0,112.7,-2.5,0.9,7.3
